Data taken from PubChem BioAssay AID1159580 (chemical genetic matrix, 2015).
In all, about 5,500 compounds went through this assay and about 2,000 (36%) were called active. Another 18% or so got no clear call; they are omitted. No stated cut-off is given here; in the data, active means normalized growth mostly below about 0.91 (no sharp cut-off); inconclusive means no clear call, values can overlap the other calls; inactive means mostly above about 0.92. Some of the results follow.

Assay: chemical genetic growth profiling, strain panel (AID 1159580);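 further: tested at 20 µM; growth read once vehicle control cultures reached saturation at 30 °C; 1 = growth at the plate median or of vehicle wells; lower values mean less growth of the strain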
Conditions: growth OD

Measured: normalized growth

O/N=C\c1sccc1Oc1ccccc1
inactive: S. cerevisiae deletion strains, locus YAL013W, strain DEP1, active compounds read low 0.964 | S. cerevisiae deletion strains, locus YBR229C, strain ROT2, active compounds read low 0.958 | S. cerevisiae deletion strains, locus YCL061C, strain MRC1, active compounds read low 0.942 | S. cerevisiae deletion strains, locus YDL101C, strain DUN1, active compounds read low 0.926 | S. cerevisiae deletion strains, locus YDR150W, strain NUM1, active compounds read low 0.953 | S. cerevisiae deletion strains, locus YGR078C, strain PAC10, active compounds read low 0.952 | S. cerevisiae deletion strains, locus YHR030C, strain SLT2, active compounds read low 0.729 | S. cerevisiae deletion strains, locus YHR087W, strain rtc3, active compounds read low 1.01 | S. cerevisiae deletion strains, locus YJL187C, strain SWE1, active compounds read low 1.01 | S. cerevisiae deletion strains, locus YJR043C, strain POL32, active compounds read low 1 | S. cerevisiae deletion strains, locus YJR075W, strain HOC1, active compounds read low 0.978 | S. cerevisiae deletion strains, locus YLR039C, strain RIC1, active compounds read low 0.954 | S. cerevisiae deletion strains, locus YLR058C, strain SHM2 (second series), active compounds read low 0.997 | S. cerevisiae deletion strains, locus YLR085C, strain ARP6, active compounds read low 0.911 | S. cerevisiae deletion strains, locus YLR262C, strain YPT6, active compounds read low 0.931 | S. cerevisiae deletion strains, locus YML094W, strain GIM5, active compounds read low 0.927 | S. cerevisiae deletion strains, locus YMR219W, strain ESC1, active compounds read low 0.977 | S. cerevisiae deletion strains, locus YMR263W, strain SAP30, active compounds read low 0.968 | S. cerevisiae deletion strains, locus YNL128W, strain TEP1, active compounds read low 0.98 | S. cerevisiae deletion strains, locus YNL298W, strain CLA4 (second series), active compounds read low 0.962 | S. cerevisiae deletion strains, locus YNL322C, strain KRE1, active compounds read low 0.988 | S. cerevisiae deletion strains, locus YNR030W, strain Alg12, active compounds read low 0.932 | S. cerevisiae deletion strains, locus YOL006C, strain TOP1, active compounds read low 0.795 | S. cerevisiae deletion strains, locus YPL055C, strain LGE1, active compounds read low 0.98 | S. cerevisiae deletion strains, locus YPL241C, strain CIN2, active compounds read low 0.917 | S. cerevisiae deletion strains, locus YPR135W, strain CTF4, active compounds read low 0.648 | S. cerevisiae strains, strain wild type, active compounds read low 0.953
active: S. cerevisiae deletion strains, locus YEL061C, strain CIN8, active compounds read low 0.869 | S. cerevisiae deletion strains, locus YNL153C, strain GIM3, active compounds read low 0.905
